The results in this text go back to PubChem BioAssay (NCATS).

SMILES strings stand for the structures. Where “and” joins values, the source holds several entries; their conditions need not be identical. Identical values can stand only once. Inconclusive results are not listed. Calls of active or inactive are those of the source. Unless noted, calls follow the shape of the full dose curve. A value given as a limit tells only on which side of the number the result lay.

The nature of assay [1]: Cell Viability - SK-N-SH (AID 435).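 Also: potency is read from the fitted curve at half-maximal effect; compound exposure lasted 40 h at 37 °C.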 The settings on record: SK-N-SH neuroblastoma cell viability qHTS. The method in brief: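 CellTiter-Glo ATP luminescence, 20 min RT read; cells pre-plated 5 hr, compound 40 hr at 37 °C, 1500 cells/well, complete medium. Normalized DMSO = 0, 100 uM tamoxifen = 100% inhibition; Hill-fit AC50.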
Assay [2] can be described thus: Cell Viability - NIH 3T3 (AID 541; active = well fitted curve in the direction sought with a large enough effect; an effect the other way counts as inactive or inconclusive;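 also: cells exposed to compound for 40 hours; plate controls were DMSO alone for no effect and tamoxifen positive control for full effect; nearly all actives have a fitted effect of over 25% in size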). The following applies: NIH 3T3 cell viability, qHTS; activity change, negative = cytotoxicity: at 92.2 µM (top of the series). A digest of the protocol: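 AC50 values reflect concentration-dependent loss of intracellular ATP in NIH 3T3 cells after 40 hr treatment in complete culture medium, quantified by luciferase-based luminescence.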
Background: Quantitative high-throughput screening tests each substance at several concentrations.

Assay [3] is described as follows: Cell Viability - H-4-II-E (AID 543; active = well fitted curve in the direction sought with a large enough effect; an effect the other way counts as inactive or inconclusive;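 also: cells exposed to compound for 40 hours; % is scaled to controls: 0 for no effect and ±100 for the full control effect; nearly all actives have a fitted effect of over 35% in size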). The settings on record: H-4-II-E rat hepatoma viability; series mostly up to 92.2 µM. A digest of the protocol: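 Here, cytotoxicity is measured in the rat hepatoma line H-4-II-E as loss of intracellular ATP after 40 hr compound treatment, detected by luciferase luminescence.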
Assay [4] is described as follows: MultiTox-Fluor Cytotoxicity Assay - LYMP1-001 - Live Cells (AID 947; active = well fitted curve in the direction sought with a large enough effect; an effect the other way counts as inactive or inconclusive;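 also: 0% = DMSO only and full inhibition = tetraoctylammonium bromide control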). The following applies: LYMP1-001 lymphoblastoid cells, live-cell protease fluorescence viability; series mostly up to 92.2 µM.
Assay [5] has as its target Estrogen receptor (Homo sapiens) (UniProt P03372). Kind of assay: qHTS assay for small molecule antagonists of estrogen receptor alpha signaling (AID 588513; active = well fitted curve in the direction sought with a large enough effect in the signal ratio, with a control signal flat, not every such curve was filed as active; the % refers to the signal ratio; also: % is scaled to controls: 0 for no effect and ±100 for the full control effect). The settings on record: ER-alpha-UAS-bla HEK293, beta-lactamase ratio, antagonist mode; series mostly up to 76.9 µM. The method in brief:
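Beta-lactamase reporter, antagonist mode, HEK 293 GripTite cells; 0.5nM E2 stimulus, 18 h, 37 C; CCF4 dye 2 h RT; fluorescence. IC50 and efficacy from Hill fits, normalized to E2 and DMSO.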

Assay [6] has the same target. Nature of the assay: qHTS assay for small molecule agonists of estrogen receptor alpha signaling (AID 588514).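 Also: 0% = vehicle only and 100% = reference agonist; nearly all actives have a fitted effect of over 70% in size.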 The settings on record: ER-alpha-UAS-bla HEK293, beta-lactamase ratio, 18 h; series mostly up to 76.8 µM. A digest of the protocol:
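Reporter-gene assay. […] controls beta-lactamase in HEK 293 GripTite cells; after 18 hrs with compound, CCF4 substrate is added for 2 hrs and fluorescence is read.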

For assay [7], the target named is Glucocorticoid receptor (Homo sapiens) (UniProt P04150). Kind of assay: qHTS assay for small molecule agonists of glucocorticoid receptor signaling (AID 588532; active = well fitted curve in the direction sought with a large enough effect in the signal ratio, with a control signal flat; the % refers to the signal ratio;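 also: 100% = dexamethasone at 0.1 µM and 0% = DMSO only wells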). The following applies: HeLa MMTV-bla, beta-lactamase ratio, agonist, 18 h; stronger effect = higher value; percent of dexamethasone control, DMSO zero. A digest of the protocol: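 Cells were plated and rested 3-5 h at 37 C, compounds were added in titration and incubated 18 h, then CCF4 substrate was loaded for 2 h at RT before reading blue/green fluorescence. EC50 came from Hill-equation fitting.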

The target is the same in assay [8]. Kind of assay: qHTS assay for small molecule antagonists of glucocorticoid receptor signaling (AID 588533; active = well fitted inhibition curve with a large enough effect in the signal ratio, with a control signal flat, not every such curve was filed as active; the % refers to the signal ratio; also: % is scaled to controls: 0 for no effect and ±100 for the full control effect). The settings on record: HeLa MMTV-bla, GRE beta-lactamase ratio, antagonist mode, 18 h; series mostly up to 76.8 µM. The method in brief: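 Antagonist-mode qHTS: compound titrations added to GRE-bla HeLa cells, then dexamethasone 2 nM final; 18 h, 37 C. CCF4 FRET fluorescence normalized to dexamethasone and DMSO; IC50 from Hill fit.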

Assay [9] in a line: qHTS assay for small molecule antagonists of peroxisome proliferator-activated receptor delta signaling (AID 588535; active = well fitted inhibition curve with a large enough effect in the signal ratio, with a control signal flat, not every such curve was filed as active; the % refers to the signal ratio;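 as to max response: cells co-treated with a PPAR-delta agonist as stimulator during compound exposure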). The following applies: HEK293T PPARd-UAS-bla, beta-lactamase FRET ratio, 18 h; 460 nm channel. The method in brief: (§1)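 Cells were seeded at 4000 per well in assay medium containing 2% charcoal/dextran FBS and held 5 hrs at 37 C. Compounds were then added for 18 hrs. CCF4 substrate was applied for 2 hrs at room temperature before fluorescence reading.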

For assay [10], the target named is Peroxisome proliferator-activated receptor delta (Homo sapiens) (UniProt Q03181). The assay is described as above. The settings on record: HEK293T PPARd-UAS-bla, beta-lactamase FRET ratio, 18 h; series mostly up to 76.7 µM. The method in brief:
as §1

The target of assay [11] is Peroxisome proliferator-activated receptor gamma (Homo sapiens) (UniProt P37231). Kind of assay: qHTS assay for small molecule antagonists of peroxisome proliferator-activated receptor gamma signaling (AID 588537; active = well fitted inhibition curve with a large enough effect in the signal ratio, with a control signal flat, not every such curve was filed as active; the % refers to the signal ratio;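 also: reporter cells co-stimulated with 50 nM rosiglitazone agonist during compound treatment; % of control where 0% means no effect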). The settings on record: HEK293 PPARg-UAS-bla, beta-lactamase ratio, antagonist mode; series mostly up to 76.8 µM. The method in brief: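 Step one: plate 3000 HEK293 UAS-bla cells per well in medium with 1% stripped serum and hold 6-6.5 h at 37 C. Step two: add compound and 50 nM agonist for 16 h. Step three: CCF4 loading, fluorescence read.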

The target of assay [12] is Vitamin D3 receptor (Homo sapiens) (UniProt P11473). Kind of assay: qHTS assay for small molecule antagonists of vitamin D receptor signaling (AID 588541).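 Also: receptor activated by calcitriol during compound treatment; % is scaled to controls: 0 for no effect and ±100 for the full control effect.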 The settings on record: HEK293T VDR-UAS-bla, beta-lactamase ratio, antagonist mode; series mostly up to 76.7 µM. The method in brief: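 VDR-UAS-bla HEK293T cells in 2% charcoal-stripped FBS were stimulated with 1-alpha,25-dihydroxyvitamin D3 (3 nM final) plus compound for 16 h at 37 C. The beta-lactamase CCF4 readout was normalized to 50 nM agonist and DMSO, and Hill fits gave IC50.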

The target in assay [13] is Thyroid hormone receptor beta (Homo sapiens) (UniProt P10828). Nature of the assay: qHTS assay for small molecule antagonists of thyroid hormone receptor beta signaling (AID 588547; active = well fitted inhibition curve with a large enough effect in the signal ratio, with a control signal flat, not every such curve was filed as active; the % refers to the signal ratio;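 also: cells stimulated with 0.4 nM T3 agonist during compound exposure; % is scaled to controls: 0 for no effect and ±100 for the full control effect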). The following applies: TR-UAS-bla HEK293, beta-lactamase ratio, antagonist mode, 18 h. The method in brief: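 TR-UAS-bla GripTite HEK293 cells in 2% charcoal/dextran FBS medium; compounds 0.59 nM to 92 uM with T3 at 0.4nM final, 18 h at 37 C. Beta-lactamase read by CCF4 fluorescence (460/530 nm); Hill fits gave IC50 and efficacy.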

Assay [14] in a line: qHTS assay for small molecule agonists of the antioxidant response element (ARE) signaling pathway (AID 651741; active = well fitted activation curve with a large enough effect in the signal ratio; the % refers to the signal ratio; also: potency is read from the fitted curve at half-maximal effect; as to activation: % of control where 0% means no effect). The settings on record: HepG2 ARE-bla reporter, beta-lactamase FRET ratio, 16 h; series mostly up to 96 µM. The method in brief: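 HepG2 ARE-bla cells plated at 2,000 cells/well and incubated 5 h at 37 C/5% CO2 received 23 nL compound in DMSO. After 16 h at 37 C, LiveBLAzer B/G FRET substrate was applied for 2 h at room temperature and fluorescence read.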

Assay [15] is described as follows: qHTS assay for small molecule activators of the nuclear factor-kappa B (NF-kB) signaling pathway (AID 651749; active = well fitted activation curve with a large enough effect in the signal ratio; the % refers to the signal ratio; also: % of control where 0% means no effect). The following applies: NF-kB-bla ME-180 cells, beta-lactamase FRET ratio, 16 h; stronger effect = higher value. A digest of the protocol:
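Incubation lasted 16 hr at 37C in 5% CO2 after 23 nL compound addition to ME-180 NF-kB-bla cells. Activation appears as beta-lactamase-mediated FRET loss.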

Assay [16] in a line: qHTS assay for small molecule disruptors of the mitochondrial membrane potential - 5 hr assay (AID 651755). Also: nearly all actives have a fitted effect of over 40% in size. Also: potency is read from the fitted curve at half-maximal effect. The settings on record: JC-1-type ratio dye; series mostly up to 92.2 µM. The method in brief: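 HepG2 cells (2,000/well), attached overnight, exposed to compound 5 hr at 37C, then Mito-MPS dye 30 min. Fluorescence read for monomers (490/535 nm) and aggregates (540/590 nm).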

Assay [17] has as its target Peroxisome proliferator-activated receptor delta (Homo sapiens) (UniProt Q03181). Nature of the assay: qHTS assay for small molecule agonists of peroxisome proliferator-activated receptor delta signaling (AID 588534).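 Also: 0% = DMSO basal wells and 100% = positive control agonist at 10 µM.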 The settings on record: HEK293T PPARdelta-UAS-bla, beta-lactamase ratio, 18 h; series mostly up to 76.7 µM. A digest of the protocol: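 Reporter cells were plated and held 5 hrs at 37 C before compounds were added. After 18 hrs at 37 C, CCF4 dye was loaded for 2 hrs at RT and fluorescence measured.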

A short description of assay [18]: qHTS assay for small molecule disruptors of the mitochondrial membrane potential - 1 hr assay (AID 651754). Also: nearly all actives have a fitted effect of over 35% in size. Also: potency is read from the fitted curve at half-maximal effect. The following applies: series mostly up to 92.2 µM. A digest of the protocol: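 Steps: seed HepG2 cells and let attach overnight; pin-transfer compound or vehicle; incubate 1 hr at 37C; add Mito-MPS dye for 30 min; read two-channel fluorescence for monomer and aggregate forms.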

Assay [19] can be described thus: qHTS assay for small molecule agonists of the antioxidant response element (ARE) signaling pathway measured by Nrf2-dependant transcriptional activity (AID 720636; active = well fitted curve in the direction sought with a large enough effect in the repeat runs; an effect the other way counts as inactive or inconclusive; also: % of control where 0% means no effect). The settings on record: ARE-luc HepG2, Nrf2 luciferase reporter, 16 h; series mostly up to 92.4 µM. The method in brief: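 Attachment 6 hr at 37 C, then compound versus DMSO vehicle for 16 hr in ARE-luc HepG2 cells (1% dialyzed FBS); luminescence recorded 30 min after ONE-Glo addition at room temperature.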

Assay [20] concerns the target Nuclear receptor ROR-gamma (Homo sapiens) (UniProt P51449). Nature of the assay: qHTS assay for small molecule antagonists of the retinoid-related orphan receptor gamma (ROR-gamma) signaling pathway (AID 651802; active = well fitted curve in the direction sought with a large enough effect; an effect the other way counts as inactive or inconclusive;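 also: CHO cells with doxycycline-induced ROR-gamma expression; luciferase reporter luminescence driven by ROR response element; % is scaled to controls: 0 for no effect and ±100 for the full control effect; nearly all actives have a fitted effect of over 60% in size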). The settings on record: ROR-gamma antagonist cell reporter assay; series mostly up to 92.2 µM. The method in brief: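 Antagonism is scored as a fall in luminescence from a RORE-luciferase reporter in CHO cells expressing ROR under a TET-inducible promoter, measured 16hr after doxycycline induction in the presence of compound.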

Peroxisome proliferator-activated receptor gamma (Homo sapiens), sequence (P37231 whole entry, looked up): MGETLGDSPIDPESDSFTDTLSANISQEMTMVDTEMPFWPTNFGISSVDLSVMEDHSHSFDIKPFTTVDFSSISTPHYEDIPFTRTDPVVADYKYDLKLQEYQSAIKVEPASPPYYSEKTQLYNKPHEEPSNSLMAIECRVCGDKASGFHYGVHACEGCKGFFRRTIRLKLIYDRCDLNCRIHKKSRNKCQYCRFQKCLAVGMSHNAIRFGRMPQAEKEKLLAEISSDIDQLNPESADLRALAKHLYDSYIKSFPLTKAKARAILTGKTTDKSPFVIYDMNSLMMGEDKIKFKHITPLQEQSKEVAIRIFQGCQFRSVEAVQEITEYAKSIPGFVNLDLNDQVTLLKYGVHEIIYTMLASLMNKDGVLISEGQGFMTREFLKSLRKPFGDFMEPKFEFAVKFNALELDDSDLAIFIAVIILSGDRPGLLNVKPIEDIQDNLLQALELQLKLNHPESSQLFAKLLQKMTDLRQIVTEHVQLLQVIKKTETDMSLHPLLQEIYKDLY
Thyroid hormone receptor beta (Homo sapiens), sequence (P10828 whole entry, looked up): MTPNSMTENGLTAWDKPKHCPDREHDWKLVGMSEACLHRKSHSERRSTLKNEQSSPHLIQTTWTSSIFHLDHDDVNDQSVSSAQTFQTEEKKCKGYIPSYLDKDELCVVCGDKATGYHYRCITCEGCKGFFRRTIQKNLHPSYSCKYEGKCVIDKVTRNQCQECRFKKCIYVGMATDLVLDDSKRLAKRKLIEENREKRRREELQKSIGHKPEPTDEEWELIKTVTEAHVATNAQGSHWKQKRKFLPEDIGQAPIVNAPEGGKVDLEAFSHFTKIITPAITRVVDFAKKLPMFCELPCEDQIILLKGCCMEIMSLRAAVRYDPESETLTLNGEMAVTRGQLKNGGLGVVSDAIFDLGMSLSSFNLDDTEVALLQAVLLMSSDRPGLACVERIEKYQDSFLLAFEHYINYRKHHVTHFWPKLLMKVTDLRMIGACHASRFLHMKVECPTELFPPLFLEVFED
Peroxisome proliferator-activated receptor delta (Homo sapiens), sequence (Q03181 whole entry, looked up): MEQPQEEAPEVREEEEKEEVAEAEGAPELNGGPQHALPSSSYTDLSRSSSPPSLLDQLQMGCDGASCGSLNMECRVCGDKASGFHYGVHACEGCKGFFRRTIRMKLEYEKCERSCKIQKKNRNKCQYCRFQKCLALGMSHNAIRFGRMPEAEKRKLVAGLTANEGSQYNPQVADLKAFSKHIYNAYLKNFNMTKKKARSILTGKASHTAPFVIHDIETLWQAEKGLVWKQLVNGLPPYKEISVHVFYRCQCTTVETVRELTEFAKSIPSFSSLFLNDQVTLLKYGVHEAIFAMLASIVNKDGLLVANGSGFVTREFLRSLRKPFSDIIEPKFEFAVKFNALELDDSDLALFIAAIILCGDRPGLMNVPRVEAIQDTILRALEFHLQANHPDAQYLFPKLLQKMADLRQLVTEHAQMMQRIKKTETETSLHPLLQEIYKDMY
Glucocorticoid receptor (Homo sapiens), sequence (P04150 whole entry, looked up): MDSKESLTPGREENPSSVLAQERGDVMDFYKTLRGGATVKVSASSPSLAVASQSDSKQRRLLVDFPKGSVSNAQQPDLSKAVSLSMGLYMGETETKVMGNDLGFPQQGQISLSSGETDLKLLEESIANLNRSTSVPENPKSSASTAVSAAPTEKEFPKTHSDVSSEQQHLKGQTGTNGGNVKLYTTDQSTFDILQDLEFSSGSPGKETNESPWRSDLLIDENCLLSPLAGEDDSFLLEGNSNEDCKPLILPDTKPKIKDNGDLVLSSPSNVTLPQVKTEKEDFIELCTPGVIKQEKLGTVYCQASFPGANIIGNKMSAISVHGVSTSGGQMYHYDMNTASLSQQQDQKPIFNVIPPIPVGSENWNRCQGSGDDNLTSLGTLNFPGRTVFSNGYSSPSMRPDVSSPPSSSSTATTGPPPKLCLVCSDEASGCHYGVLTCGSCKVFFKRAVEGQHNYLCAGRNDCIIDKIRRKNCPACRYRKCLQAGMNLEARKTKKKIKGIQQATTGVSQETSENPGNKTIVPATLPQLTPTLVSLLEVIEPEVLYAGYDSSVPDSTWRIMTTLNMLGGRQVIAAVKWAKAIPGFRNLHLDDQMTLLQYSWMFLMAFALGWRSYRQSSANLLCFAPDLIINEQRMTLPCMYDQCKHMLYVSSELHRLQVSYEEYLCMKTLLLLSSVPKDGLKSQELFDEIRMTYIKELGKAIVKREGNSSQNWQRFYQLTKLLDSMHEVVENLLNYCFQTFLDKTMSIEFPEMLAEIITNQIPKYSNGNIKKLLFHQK
Vitamin D3 receptor (Homo sapiens), sequence (P11473 whole entry, looked up): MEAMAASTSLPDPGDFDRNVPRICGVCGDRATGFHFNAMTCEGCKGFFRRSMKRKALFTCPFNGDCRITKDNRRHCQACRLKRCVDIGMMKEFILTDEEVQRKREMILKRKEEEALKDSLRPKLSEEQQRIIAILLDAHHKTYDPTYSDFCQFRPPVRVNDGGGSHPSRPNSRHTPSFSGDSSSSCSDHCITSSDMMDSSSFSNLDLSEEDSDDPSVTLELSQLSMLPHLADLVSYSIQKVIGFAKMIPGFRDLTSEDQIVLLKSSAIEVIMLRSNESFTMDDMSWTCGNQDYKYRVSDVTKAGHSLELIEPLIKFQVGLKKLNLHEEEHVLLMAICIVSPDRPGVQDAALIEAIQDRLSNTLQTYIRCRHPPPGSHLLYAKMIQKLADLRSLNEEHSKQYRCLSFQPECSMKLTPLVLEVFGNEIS
Nuclear receptor ROR-gamma (Homo sapiens), sequence (P51449 whole entry, looked up): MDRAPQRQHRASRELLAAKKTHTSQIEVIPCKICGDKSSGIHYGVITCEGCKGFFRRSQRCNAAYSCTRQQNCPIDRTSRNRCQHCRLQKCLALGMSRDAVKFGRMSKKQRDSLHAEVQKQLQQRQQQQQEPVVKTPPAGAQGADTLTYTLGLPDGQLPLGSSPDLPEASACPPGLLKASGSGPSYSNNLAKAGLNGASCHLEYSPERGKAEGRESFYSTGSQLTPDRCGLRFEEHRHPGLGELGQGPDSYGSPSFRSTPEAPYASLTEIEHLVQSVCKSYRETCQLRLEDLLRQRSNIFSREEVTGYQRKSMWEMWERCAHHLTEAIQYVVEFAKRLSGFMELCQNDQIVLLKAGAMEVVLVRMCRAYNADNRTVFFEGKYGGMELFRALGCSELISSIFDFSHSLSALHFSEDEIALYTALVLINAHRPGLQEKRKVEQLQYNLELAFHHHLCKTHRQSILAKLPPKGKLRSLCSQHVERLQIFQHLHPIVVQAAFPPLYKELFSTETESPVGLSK
Estrogen receptor (Homo sapiens), sequence (P03372 whole entry, looked up): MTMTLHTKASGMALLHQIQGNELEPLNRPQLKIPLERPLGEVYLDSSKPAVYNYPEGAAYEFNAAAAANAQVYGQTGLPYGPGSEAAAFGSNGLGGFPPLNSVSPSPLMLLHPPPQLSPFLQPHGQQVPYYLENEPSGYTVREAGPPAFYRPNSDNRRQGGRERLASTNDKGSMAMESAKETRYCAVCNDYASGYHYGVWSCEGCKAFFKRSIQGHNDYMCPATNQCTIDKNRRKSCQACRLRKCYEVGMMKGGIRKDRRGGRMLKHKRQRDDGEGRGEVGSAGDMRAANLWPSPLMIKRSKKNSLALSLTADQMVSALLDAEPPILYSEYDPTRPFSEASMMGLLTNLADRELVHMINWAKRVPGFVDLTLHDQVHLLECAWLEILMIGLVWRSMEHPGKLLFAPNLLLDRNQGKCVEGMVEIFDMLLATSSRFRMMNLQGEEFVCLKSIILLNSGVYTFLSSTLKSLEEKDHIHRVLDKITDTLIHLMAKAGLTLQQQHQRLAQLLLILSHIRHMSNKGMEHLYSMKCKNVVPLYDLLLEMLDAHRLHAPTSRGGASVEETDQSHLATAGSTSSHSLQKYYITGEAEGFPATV

As to `CCOP(=S)(OCC)Oc1nc(Cl)c(Cl)cc1Cl`, the Potency is > 92 µM (inactive) in assay [1] and 37.6 µM (active) [middle of 4 runs] in assay [14]. For the same compound, the Potency result in assay [2], in [3], in assay [5], in [6], in [11] and in assay [16] was “inactive” throughout. Further, the compound was called inactive in assay [4], in assay [8], in [10] and in [12]. Further, the activation in assay [7] is 0.796% (inactive) [middle of 4 runs]; in assay [15], -1.28% (inactive) [middle of 4 runs]. The max response in assay [9] amounted to 21.6%. The activity change % (negative = inhibition) in assay [13] was 4.5% (inactive) and 5.64% (inactive) and -7.44% (inactive).

As to `O=Cc1ccc(Cl)cc1Cl`, the Potency in assay [1] was > 92 µM (inactive). For the same compound, the Potency entry in assay [2], in assay [3], in assay [11], in assay [18], in assay [16] and in assay [19] was “inactive” throughout. Moreover, the call in assay [4], in [17] and in [10] was inactive. Also, the max response in assay [9] was -26.8%. Moreover, the activity change % (negative = inhibition) in [13] was 0.009% (inactive). Also, in assay [15], the activation is 1.15% (inactive).

`Clc1ccc(C(Cl)(Cl)Cl)c(Cl)c1`: the Potency in assay [1] was > 92 µM (inactive). Moreover, the Potency result in [3], in assay [11], in assay [14], in assay [18], in assay [16] and in assay [20] was “inactive” each time. The Potency result in assay [19] was “inactive”. In addition, the result in assay [17], in assay [10] and in assay [12] was inactive. Further, in [9], the max response turned out to be 5.85%. In assay [13], the activity change % (negative = inhibition) was 16.5% (inactive). The activation in assay [15] is -0.477% (inactive).

On to `Cc1ccc2c(C)cccc2c1`, for which the Potency in [1] is > 92 µM (inactive). Besides, the Potency result in assay [2], in assay [5], in assay [6], in assay [11], in assay [14] and in assay [18] was “inactive” in each case. Besides, the Potency entry in [20] and in assay [19] was “inactive” in each case. Moreover, in [7], the activation is -2.73% (inactive). Besides, the result in assay [17], in assay [10] and in assay [12] was inactive. Besides, the max response in assay [9] came to 16.7%.

Regarding `COC(=O)Nc1cccc(OC(=O)Nc2cccc(C)c2)c1`, the Potency is > 92 µM (inactive) in [1], 42.2 µM (active) in assay [18] and 42.2 µM (active) in assay [16]. The Potency result in [2] and in [20] was “inactive” each time. Also, the compound was called inactive in [4], in [8] and in assay [17]. The activation in [7] is -3.09% (inactive); in assay [15], -1.26% (inactive). In assay [13], the activity change % (negative = inhibition) was -5.68% (inactive).

As for `CC(Cl)CCl` (configuration not stated), the Potency in assay [1] is > 92 µM (inactive). In addition, the compound was classed as inactive in assay [4], in assay [8], in assay [17] and in assay [12]. The Potency entry in assay [5], in assay [6], in [14], in [16], in assay [20] and in [19] was “inactive” throughout. The activation in assay [7] is 4.13% (inactive). For the same compound, the activity change % (negative = inhibition) in assay [13] is -3.7% (inactive).

Regarding `OCCOCCO`, the Potency in assay [1] is > 92 µM (inactive). In addition, the Potency entry in [2], in assay [5], in assay [6], in [11], in assay [18] and in assay [16] was “inactive” throughout. For the same compound, the Potency entry in [20] and in [19] was “inactive” in each case. In addition, the activation in assay [7] was -0.687% (inactive). Moreover, the result in [8], in assay [10] and in assay [12] was inactive. For the same compound, in assay [9], the max response came to 5.13%. In assay [13], the activity change % (negative = inhibition) was -14.9% (inactive).

With `O=[N+]([O-])c1cccc2c([N+](=O)[O-])cccc12`, the Potency is > 92 µM (inactive) in assay [1] and 4.73 µM (active) in [14]. The activation in [7] is -1.31% (inactive); in assay [15] it was 0.0339% (inactive). Besides, the outcome in assay [8] and in assay [10] was inactive. Further, the max response in assay [9] is -9.5%. For the same compound, the activity change % (negative = inhibition) in assay [13] is -3.1% (inactive). Also, the Potency result in assay [18], in [16] and in assay [20] was “inactive” each time.
